Experimental data published in ChEMBL document CHEMBL3433997, “St. Jude Leishmania screening dataset” (2016).

Key:
Assay type in all cases: functional
[1] = biological target: Solute carrier family 2, facilitated glucose transporter member 1 (Homo sapiens) (UniProt P11166); test: ST_JUDE_LEISH: Cytotoxicity at 2uM final concentration against transgenic Leishmania Mexicana promastigotes LmGLUT1 that are glucose transport deficient and complemented with the human glucose transporter GLUT1. Activity is measured by DNA content using SYBR green in vitro
[2] = biological target: Hexose transporter 1 (Plasmodium falciparum) (UniProt O97467); test: ST_JUDE_LEISH: Cytotoxicity at 2uM final concentration against transgenic Leishmania Mexicana promastigotes LmPfHT that are glucose transport deficient and complemented with the Plasmodium falciparum hexose transporter. Activity is measured by DNA content using SYBR green in vitro
[3] = biological target: Glucose transporter (Leishmania mexicana) (UniProt O61059); test: ST_JUDE_LEISH: Cytotoxicity at 2uM final concentration against transgenic Leishmania Mexicana promastigotes LmGT2 that are glucose transport deficient and complemented with the L. Mexicana glucose transporter 2. Activity is measured by DNA content using SYBR green in vitro

Chain of Solute carrier family 2, facilitated glucose transporter member 1 (Homo sapiens) (P11166 whole entry): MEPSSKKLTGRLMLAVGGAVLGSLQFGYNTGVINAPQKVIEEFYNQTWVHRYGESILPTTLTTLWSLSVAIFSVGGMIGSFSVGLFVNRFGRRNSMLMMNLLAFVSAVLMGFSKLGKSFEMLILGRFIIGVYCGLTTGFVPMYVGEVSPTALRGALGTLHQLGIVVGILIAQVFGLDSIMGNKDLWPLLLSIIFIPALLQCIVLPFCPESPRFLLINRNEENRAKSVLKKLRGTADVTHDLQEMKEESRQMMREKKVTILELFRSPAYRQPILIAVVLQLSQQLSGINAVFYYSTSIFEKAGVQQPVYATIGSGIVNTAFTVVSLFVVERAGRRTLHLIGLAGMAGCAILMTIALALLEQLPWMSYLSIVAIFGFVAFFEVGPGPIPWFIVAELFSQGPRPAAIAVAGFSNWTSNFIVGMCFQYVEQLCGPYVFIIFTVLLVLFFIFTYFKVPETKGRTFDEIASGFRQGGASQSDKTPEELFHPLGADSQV

| Compound | inhibition [1] [%] | inhibition [2] [%] | inhibition [3] [%] |
| --- | --- | --- | --- |
| O=C(N[C@@H](Cc1ccccc1)CN1CCC(Oc2ccc(F)cc2)CC1)c1ccc(OCCCN2CCCCC2)cc1 | 30.5 | 10.5 | 13.4 |
| CC=CCON1C(=N)NC(=N)NC1(C)C | 1.93 | 1.47 | 1.8 |
| N#Cc1cnc(Nc2ccc(Oc3ccccc3)cc2)nc1Nc1cccc(S(N)(=O)=O)c1 | -0.14 | 5.38 | 5.25 |
| CCOC(=O)c1ccc(NC(=O)Nc2cccc(-c3cccc(-c4nc5cccc(C)c5[nH]4)c3)c2)cc1 | 2.35 | 3.22 | 1.01 |
| O=S1(=O)NCc2ccc(Nc3nccc(Nc4ccc5c(cnn5Cc5ccccc5)c4)n3)cc21 | -0.8 | 6.35 | -1.65 |
| CCCCCN(C(=O)Nc1cc(C(F)(F)F)cc(C(F)(F)F)c1)C(C)c1nc2ccccc2c(=O)n1CC (stereo not given) | -0.28 | 1.02 | 6.73 |
| Cc1ccc(Nc2nc(N)c3ccccc3n2)cc1 | 22 | 17.5 | 4.74 |
| COc1ccc(-c2cccc(NC(=O)c3ccc(Cl)cc3)c2)cc1CNC(C)C | 3.8 | 2.1 | -1.5 |
| CCN(c1cc(C)nc(Nc2ccc(Cl)cc2)n1)[C@H]1CCN(Cc2ccccc2)C1 | 9.15 | 7.78 | 6.41 |
| O=C(Nc1ccc(OC2CCN(Cc3ccccc3)CC2)c(Cl)c1)c1ccc(F)cc1 | 2.05 | 2 | 1.68 |
| CCOc1ccc(C(Cc2ccccc2)NC(=O)c2cccnc2)cc1OCC (stereo not given) | 0.79 | -2.62 | -0.89 |
| CC(O)C1CCCCN1C(=O)c1cccc(-c2ccc(-c3nc4cc(F)ccc4[nH]3)cc2)c1 (stereo not given) | 2.72 | 5.12 | 4.37 |
| CCC(C)CN1CCCN(c2ccc(NC(=O)c3cccs3)cc2)CC1 (stereo not given) | 1.62 | -0.95 | 5.89 |
| Cc1nc(C)c(-c2ccc(Oc3ccc(Cl)c(Cl)c3)cc2)c(O)c1Cl | 1.91 | 1.63 | 2.1 |
| CCCN(CC1CC1)c1ncc(-c2cccc(CNCc3ccccc3O)c2)cn1 | -1.8 | -2.3 | -1.63 |
| Cc1cc(C(=O)Nc2ccc3c(c2)CCN3C2CCN(Cc3cccc4cc[nH]c34)C2)no1 (stereo not given) | 2.23 | 1.71 | 3.09 |
| O=C(Nc1ccnc(N2CCCN(Cc3cccc(O)c3)CC2)c1)c1ccc(F)cc1 | 2.79 | 0.77 | 4.83 |
| COc1cc(-c2nc(-c3ccccc3)c(-c3ccccc3)[nH]2)ccc1OCCN(C)C | 1.69 | 1.4 | 0.91 |

| Compound | inhibition [1] [%] | inhibition [2] [%] | inhibition [3] [%] |
| --- | --- | --- | --- |
| O=C(NCCc1cccc(F)c1)c1ccc(N2CCN(c3ccncc3)CC2)cn1 | 8.21 | 4.37 | 6.9 |
| CCN1CCN(c2ccc(NC(=O)c3cc4c(C)nn(-c5ccccc5)c4s3)cc2C)CC1 | 1.44 | 3.9 | -1.39 |
| N#Cc1ccc(N2CCN(Cc3ccc(-c4ccc(-c5nc6ccccc6[nH]5)s4)cc3)CC2)nc1 | 6.79 | 6.18 | 2.59 |
| COc1ccc2nc3cc(Cl)ccc3c(NCCN(C)C)c2c1 | 7.53 | 5.07 | 6.53 |
| CCOc1cc(CC)ccc1C1CCN(CCN2CCC(NC(=O)c3ccc(-c4ccc(C(C)=O)cc4)cc3)CC2)CC1 | 1.17 | 1.9 | 1.24 |
| O=C(Nc1ccc(Cl)cc1F)N[C@H]1CCN(CCCCCNC(=O)C2CC2c2ccc(Cl)c(Cl)c2)C1 (stereo not given in full) | 8.35 | 8.26 | 8.63 |
| CCCCCCC1(C)N=C(N)N=C(N)C1c1ccc(Cl)c(Cl)c1 (stereo not given) | 1.71 | 1.39 | 0.06 |
| C=CCC1OC(=O)c2cc(OC)cc(OC)c21 (stereo not given) | 89.1 | 84.4 | 86.9 |
| CNc1nc(N/N=C/c2cc3c(cc2[N+](=O)[O-])OCO3)nc(Nc2cccc(C(F)(F)F)c2)n1 | 6.24 | 5.94 | 2.16 |
| Clc1ccc(CNc2ccnc(NCc3ccc4c(c3)OCCCO4)n2)c(Cl)c1 | 4.44 | 5.76 | 3.69 |
| O=C1NC(c2ccc(N3CCCCCC3)cc2)Nc2ccccc21 (stereo not given) | 6.32 | 4.82 | 2.21 |
| Cc1cccn2c(=O)c3cc(C(=O)NCCc4ccccc4)c(=N)n(CCCOC(C)C)c3nc12 | 8.75 | 6.64 | 2.98 |
| CN(C)c1ccc(C2(c3ccccc3)N=C(N)N(CCCc3ccccc3)C2=O)cc1 (stereo not given) | 3.64 | 3.4 | 0.65 |
| CC(CN(C)C)Oc1ccc2nc(-c3cccc(OCc4ccccc4)c3)[nH]c2c1C#N (stereo not given) | -1.18 | 0.94 | 0.08 |
| Cc1c(C)n(C2CCCCC2)c2ncnc(OC3CCN(CC(=O)N4CCCC4)CC3)c12 | 1.06 | 3.02 | 1.38 |
| CCCCCCOc1ccc(C(=O)NCCC2CCN(CCCCCNC(=O)C=Cc3ccc(Cl)c(Cl)c3)CC2)cc1 | -0.8 | -0.99 | -0.17 |
| O=C(Nc1ccc(Cn2nc(Cl)c(N3CCCNCC3)cc2=O)cc1)c1ccc(-c2ccccc2)cc1 | 7.36 | 5.68 | 4.52 |
